A selection: hits, their analogues and other compounds. The true share with any hit is near 8%.
KB-3-1 cytotox – kills parental KB-3-1 adenocarcinoma cells; AID 1347075; Potency, µM (series often up to 46.1 µM), actives largely listed as cytotoxic; KB-3-1 viability, CellTiter-Glo ATP luminescence, 72 h; 1.4% of 400,000 active; note: % is set by controls: 0 for no effect and ±100 for the full control effect; nearly all actives have a fitted effect of over 60% in size
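KB-3-1 parental drug-naive adenocarcinoma cells in DMEM/10% FBS, incubated 72 h at 37 C with pin-transferred compounds across a concentration series. Viability by CellTiter-Glo luminescence; concentration-response curves fitted after normalization.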
HT1080 IDH1KD tx – toxicity to HT-1080 IDH1 knockdown cells (counter line); Potency, µM (top dose mostly 46.1 µM), without a hit: at the highest dose activity, negative = toxicity, usual class: cytotoxic; 2% of 360,000 active; HT-1080 IDH1 knockdown viability, ATP luminescence, 48 h;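 note: 0% = DMSO wells and -100% = cell-free medium wells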
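After a 2 h attachment period, IDH1KD HT-1080 cells took pin-transferred compound for 48 h at 37 °C; ATP-based luminescence after 10 min room-temperature reagent incubation reported viability.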
MCF10A rerep – inducers of DNA re-replication in MCF 10A breast cells. Potency, µM (top dose mostly 46.1 µM), for the others: at the top dose activity, positive = re-replication, usual class: activators. 2.9% of 350,000 active. MCF 10A DNA re-replication, Hoechst nuclear intensity, 48 h. AID 624296; note: % of control where 0% means no effect; nearly all actives have a fitted effect of over 50% in size
KB-V1 cytotox – KB-V1 MDR subline cytotoxicity. KB-V1 MDR cells viability, CellTiter-Glo, 72 h. Potency, µM (highest dose often 46.1 µM), most hits filed as cytotoxic. 3.4% of 400,000 active; note: % is set by controls: 0 for no effect and ±100 for the full control effect; nearly all actives have a fitted effect of over 60% in size
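Luminescent ATP read-out (CellTiter-Glo, 10 min) measures survival of drug-selected KB-V1 MDR cells after 72 h, 37 degrees C compound exposure. Medium: phenol-red-free DMEM, 10% FBS. Values from fitted concentration-response curves.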
HT1080NT lethal – kills 2HG-producing HT-1080-NT fibrosarcoma cells; 1.6% of 360,000 active; Potency, µM (titrated, usually from 46.1 µM), inactives show top-dose activity, negative = less viability, hits mostly cytotoxic; HT-1080-NT fibrosarcoma viability, CellTiter-Glo ATP luminescence, 48 h;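 note: NT is the 2HG producing partner of a matched IDH1 knockdown line; 0% = DMSO-treated cells and -100% = media-only wells without cells; nearly all actives have a fitted effect of over 55% in size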
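Read-out is CellTiter-Glo luminescence after 10 minutes at room temperature, following 48 hours' compound treatment of HT-1080-NT cells (750 cells/well, RPMI, 5% FBS, 37 degrees C).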
SW480 rerep – DNA re-replication induction in SW480 cells; SW480 DNA re-replication, Hoechst DNA content imaging, 48 h; Potency, µM (titrated, usually from 46.1 µM), without a hit: top-dose re-replication activation, actives largely listed as activators; 1.8% of 340,000 active; AID 624297; note: % of control where 0% means no effect; nearly all actives have a fitted effect of over 55% in size
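Image-based read-out: total Hoechst fluorescence of nuclei (405 nm excitation, 500-530 nm emission), with hits raising the fraction of high-intensity nuclei. SW480 colon cells incubated 48 hr with compounds at 37 C.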
An asterisk follows results filed as active; i = inactive; ? = inconclusive; . = no result shown; [ ] = remark or other dose. Calls come from the whole dose curve; as a rule, active = well fitted curve in the direction sought with a large enough effect; inconclusive = small, poorly fitted or top-dose-only effect, or another doubt; inactive = no such curve, though single readings can be large; an effect the other way counts as inactive or inconclusive. Potency is the fitted concentration of half-maximal effect.

SMILES	KB-3-1 cytotox	HT1080 IDH1KD tx	MCF10A rerep	KB-V1 cytotox	HT1080NT lethal	SW480 rerep
OC(COc1ccc2cc(Br)ccc2c1)CN1CCCC1 (stereo not given)	?	13µM*	?	?	-29%[9.24 µM]	?
O=C1C2CC=CCC2C(=O)N1c1ccc(OCC(O)Cn2nnc3ccccc32)cc1 (stereo not given)	?	-1%	4%	15µM*	1%	0%
Cc1ccc(Nc2nnc(SCC(=O)Nc3cccnc3Cl)s2)cc1C	i	?	?	5.2µM*	-12%	-8%
COc1cc(N2C(=O)CSC23C(=O)N(Cc2cccc(F)c2)c2ccccc23)cc(OC)c1OC (stereo not given)	i	.	.	i	.	.
Cc1nc2ccccn2c1C(=O)NNC(=S)Nc1ccc(Cl)cc1	i	-25%	11%	?	-6%	3%
CC1CCc2cccc3c2N1c1cc(C#N)c(C#N)cc1O3 (stereo not given)	7.3µM*	-1%	?	?	10%[9.24 µM]	21%
CC(=NNc1nc2ccccc2s1)c1ncccn1	2.3µM*	1.2µM*	?	1.3µM*	?	?
COc1cc(-c2nnc(NC(=O)CCS(=O)(=O)c3ccccc3)o2)cc(OC)c1OC	i	?	18µM*	i	21µM*	?
C[C@@H](N)C(=O)N[C@H]1CCC2C3CC=C4C[C@@H](O)CC[C@]4(C)C3CC[C@@]21C (stereo not given in full)	i	-6%	?	i	-5%	?
COc1cc(NC(=O)c2cccnc2)ccc1NC(=O)c1ccccc1Cl	i	0%	-8%	i	13%	-14%
COc1ccc(C)cc1Nc1n[n+](-c2ccccc2)c(-c2ccc(SC)cc2)s1	?	18µM*	?	?	?	?
O=S(=O)(Nc1cccc(-n2cnnn2)c1)c1ccccc1	i	-10%	6%	i	1%	-3%
C1=Cc2ccccc2/C1=C\c1cc2c3c(c1)CCCN3CCC2	i	.	.	i	.	.
Cc1ccc2nc(-c3cccc(-c4cccc(Cl)c4)c3)c(NCc3ccccc3)n2c1	i	?	7.3µM*	?	?	22%[9.22 µM]
Cc1ccc(CNC(=O)COC(=O)c2cc(=O)[nH]c3ccccc23)cc1	i	3%	-3%	?	5%	1%
Cc1ccc(C(=O)NCc2ccccc2)cc1Br	i	-2%	-31%	18µM*	0%	-44%
O=C(Cc1ccccc1)NNC(=S)Nc1ccc(Cl)cc1	i	2%	1%	i	8%	0.52µM*
O=C(/C=C/c1ccc2c(c1)OCO2)NCCSCc1c(Cl)cccc1Cl	i	?	9.2µM*	?	-11%	-7%
Cc1ccc(CNC(=O)C2CCN(S(=O)(=O)Cc3ccccc3)CC2)cc1	i	.	.	i	.	.
O=C(Nc1ccc2c(c1)OCO2)C1Cc2c(-c3ccncc3)ccnc2O1 (stereo not given)	i	9%	.	i	22%	.
CCCCOC(=O)c1sc2nc(C)cc(C)c2c1N	i	-23%	?	i	-19%	?
COc1ccccc1C(=O)Nc1ccccc1OCc1cc(=O)n2c(C)csc2n1	i	.	.	i	.	.
CCOC(=O)NC1(C(F)(F)F)NC(=O)N(c2ccc(C)c(C)c2)C1=O (stereo not given)	i	.	.	i	.	.
C=CCC1(CC=C)CCCN1C(=O)c1cc(COc2ccccc2SC)on1	.	-16%	?	.	-6%	11%
CC1CCC(NC(=O)c2ccc(CS(=O)(=O)c3c(Cl)cccc3Cl)o2)CC1 (stereo not given)	i	.	.	i	.	.
